According to PubChem BioAssay AID1159580 (chemical genetic matrix, 2015):
“And” between values parts separate entries of the source, which are not always exact repeats. Identical values can stand only once. Screen size: about 5,500 compounds; about 2,000 (36%) were called active. Inconclusive results (about 18%) are left out. Rule as the data show it: active = normalized growth mostly below about 0.91 (no sharp cut-off); inconclusive = no clear call, values can overlap the other calls; inactive = mostly above about 0.92. The list shows a part of the results.

Assay: chemical genetic growth profiling, strain panel (AID 1159580);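 also: tested at 20 µM; growth read once vehicle control cultures reached saturation at 30 °C; 1 = growth at the plate median or of vehicle wells; lower values mean less growth of the strain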
Conditions: S. cerevisiae deletion strains, growth OD

Measured: normalized growth

CCCCNc1cc(C(=O)O)cc(S(N)(=O)=O)c1Oc1ccccc1
inactive: locus YAL013W, strain DEP1, hits give low values 0.964 | locus YAL021C, strain ccr4, hits give low values 1.03 | locus YAL026C, strain drs2, hits give low values 1.01 | locus YAL030W, strain snc1, hits give low values 1.01 | locus YAL040C, strain CLN3, hits give low values 0.946 | locus YBL061C, strain skt5, hits give low values 0.992 | locus YBR009C, strain hhf1, hits give low values 0.997 | locus YBR021W, strain FUR4, hits give low values 0.985 | locus YBR023C, strain chs3, hits give low values 0.999 | locus YBR171W, strain sec66, hits give low values 0.998 | locus YBR229C, strain ROT2, hits give low values 0.987 | locus YBR231C, strain swc5, hits give low values 0.99 | locus YBR279W, strain paf1, hits give low values 1.01 | locus YCL011C, strain gbp2, hits give low values 1 | locus YCL016C, strain dcc1, hits give low values 0.993 | locus YCL029C, strain bik1, hits give low values 0.981 | locus YCL069W, strain vba3, hits give low values 1.01 | locus YCR088W, strain abp1, hits give low values 1.01 | locus YDL005C, strain med2, hits give low values 0.999 | locus YDL035C, strain GPR1, hits give low values 0.996 | locus YDL040C, strain nat1, hits give low values 0.999 | locus YDL074C, strain BRE1, hits give low values 1.03 | locus YDL101C, strain DUN1, hits give low values 0.992 | locus YDL134C, strain PPH21, hits give low values 0.965 | locus YDL185W, strain tfp1, hits give low values 0.98 | locus YDL192W, strain arf1, hits give low values 0.991 | locus YDR001C, strain nth1, hits give low values 1.01 | locus YDR069C, strain doa4, hits give low values 1.01 | locus YDR101C, strain arx1, hits give low values 0.992 | locus YDR137W, strain rgp1, hits give low values 1.01 | locus YDR150W, strain NUM1, hits give low values 0.975 | locus YDR159W, strain sac3, hits give low values 0.943 | locus YDR162C, strain NBP2, hits give low values 0.982 | locus YDR195W, strain ref2 0.983 | locus YDR297W, strain sur2, hits give low values 0.997 | locus YDR318W, strain mcm21, hits give low values 0.989 | locus YDR334W, strain swr1, hits give low values 1.02 | locus YDR335W, strain msn5, hits give low values 1.01 | locus YDR363W, strain ESC2, hits give low values 0.992 | locus YDR388W, hits give low values 0.975 | locus YDR392W, strain spt3, hits give low values 0.906 | locus YDR502C, strain sam2, hits give low values 1.01 | locus YEL003W, strain gim4, hits give low values 1.01 | locus YEL037C, strain rad23, hits give low values 1 | locus YEL061C, strain CIN8 (second series), hits give low values 1.03 | locus YEL061C, strain CIN8, hits give low values 0.994 | locus YER002W, strain NOP16, hits give low values 0.986 | locus YER015W, strain faa2, hits give low values 1.01 | locus YER016W, strain bim1, hits give low values 0.987 | locus YER110C, hits give low values 0.978 | locus YER111C, strain swi4, hits give low values 0.998 | locus YER155C, strain BEM2 (second series), hits give low values 0.974 | locus YER155C, strain BEM2, hits give low values 0.989 | locus YER167W, strain BCK2, hits give low values 0.98 | locus YFR010W, strain ubp6, hits give low values 1.01 | locus YGL078C, strain dbp3, hits give low values 0.97 | locus YGL086W, strain mad1, hits give low values 0.998 | locus YGL167C, strain pmr1, hits give low values 1 | locus YGL173C, strain kem1, hits give low values 0.983 | locus YGL227W, strain vid30, hits give low values 0.992 | locus YGL240W, strain doc1, hits give low values 0.996 | locus YGL248W, strain PDE1, hits give low values 1 | locus YGL253W, strain hxk2, hits give low values 1.04 | locus YGR078C, strain PAC10, hits give low values 0.98 | locus YGR135W, strain pre9, hits give low values 0.957 | locus YGR252W, strain gcn5, hits give low values 0.956 | locus YHR013C, strain ard1, hits give low values 0.972 | locus YHR027C, strain rpn1, hits give low values 1.01 | locus YHR030C, strain SLT2, hits give low values 0.983 and 1.03 | locus YHR079C, strain IRE1 (second series), hits give low values 0.99 | locus YHR079C, strain IRE1, hits give low values 1.07 | locus YHR094C, strain hxt1, hits give low values 0.97 | locus YHR129C, strain ARP1, hits give low values 0.99 | locus YHR142W, strain chs7, hits give low values 1.03 | locus YHR200W, strain rpn10, hits give low values 0.984 | locus YIL066C, strain RNR3, hits give low values 0.997 | locus YIL073C, strain SPO22, hits give low values 0.937 | locus YIL125W, strain kgd1, hits give low values 0.973 | locus YIR030C, strain dcg1, hits give low values 0.981 | locus YJL092W, strain hpr5, hits give low values 1.01 | locus YJL095W, strain BCK1 (second series), hits give low values 0.999 | locus YJL095W, strain BCK1, hits give low values 1.03 and 1.02 | locus YJL115W, strain asf1, hits give low values 1 | locus YJL129C, strain trk1, hits give low values 1.01 | locus YJL134W, strain LCB3, hits give low values 0.993 | locus YJL154C, strain vps35, hits give low values 1 | locus YJL164C, strain tpk1, hits give low values 1.01 | locus YJL166W, strain qcr8, hits give low values 1.01 | locus YJL168C, strain set2, hits give low values 0.982 | locus YJL187C, strain SWE1 (second series), hits give low values 1.01 | locus YJR043C, strain POL32, hits give low values 1 | locus YJR066W, strain TOR1, hits give low values 0.966 | locus YJR075W, strain HOC1, hits give low values 0.971
